Article PMC5540273 (PLoS ONE, 2017)

How the values were obtained:
Conditions in all cases: concentration: 1 μM,replicates: in singlicate; n = 1
SNARK = tested on: T1, SNARK
T1 construct: gene NUAK2

SNRK = tested on: SNRK
SRC = tested on: SRC
SRMS = tested on: SRMS
SRPK1 = tested on: SRPK1
SRPK2 = tested on: SRPK2
SRPK3 = tested on: SRPK3
STK16 = tested on: STK16
STK33 = tested on: STK33
STK35 = tested on: STK35
STK36 = tested on: STK36
STK39 = tested on: STK39
SYK = tested on: SYK
SgK110 = tested on: SgK110
TAK1 = tested on: T2, TAK1
T2 construct: gene MAP3K7

TAOK1 = tested on: TAOK1
TAOK2 = tested on: TAOK2
TAOK3 = tested on: TAOK3
TBK1 = tested on: TBK1
TEC = tested on: TEC
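Also: KINOMEscan kinase panel screen.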

COC(=O)c1cccc(NC(=O)NC2CCN(c3ccnc(Nc4cc(OC)c(OC)c(OC)c4)n3)C2)c1 (centres unmarked) [GSK1379767]
%Inh (SNARK): 21% | %Inh (SNRK): 0% | %Inh (SRC): 19% | %Inh (SRMS): 0% | %Inh (SRPK1): 35% | %Inh (SRPK2): 45% | %Inh (SRPK3): 4% | %Inh (STK16): 61% | %Inh (STK33): 0% | %Inh (STK35): 0% | %Inh (STK36): 0% | %Inh (STK39): 5% | %Inh (SYK): 34% | %Inh (SgK110): 0% | %Inh (TAK1): 12% | %Inh (TAOK1): 0% | %Inh (TAOK2): 0% | %Inh (TAOK3): 0% | %Inh (TBK1): 32% | %Inh (TEC): 0%

Cc1ccn2nc(-c3ccc(F)cc3)c(-c3ccncc3)c2c1.Cl [GW457859]
%Inh (SNARK): 7% | %Inh (SNRK): 52% | %Inh (SRC): 0% | %Inh (SRMS): 0% | %Inh (SRPK1): 13% | %Inh (SRPK2): 68% | %Inh (SRPK3): 0% | %Inh (STK16): 1% | %Inh (STK33): 0% | %Inh (STK35): 0% | %Inh (STK36): 24% | %Inh (STK39): 4% | %Inh (SYK): 18% | %Inh (SgK110): 0% | %Inh (TAK1): 64% | %Inh (TAOK1): 0% | %Inh (TAOK2): 0% | %Inh (TAOK3): 0% | %Inh (TBK1): 14% | %Inh (TEC): 0%

COc1cc2c(Nc3ccc(NC(=O)c4ccccc4)cc3)ncnc2cc1OCCCN1CCOCC1 [GSK301329]
%Inh (SNARK): 7% | %Inh (SNRK): 0% | %Inh (SRC): 20% | %Inh (SRMS): 19% | %Inh (SRPK1): 0% | %Inh (SRPK2): 0% | %Inh (SRPK3): 2% | %Inh (STK16): 12% | %Inh (STK33): 41% | %Inh (STK35): 4% | %Inh (STK36): 0% | %Inh (STK39): 0% | %Inh (SYK): 7% | %Inh (SgK110): 0% | %Inh (TAK1): 0% | %Inh (TAOK1): 0% | %Inh (TAOK2): 0% | %Inh (TAOK3): 0% | %Inh (TBK1): 0% | %Inh (TEC): 0%

Cc1cccc2c(-c3ccncc3)c(-c3ccc(F)cc3)nn12.Cl [GW461487]
%Inh (SNARK): 17% | %Inh (SNRK): 0% | %Inh (SRC): 0% | %Inh (SRMS): 0% | %Inh (SRPK1): 0% | %Inh (SRPK2): 0% | %Inh (SRPK3): 100% | %Inh (STK16): 4% | %Inh (STK33): 0% | %Inh (STK35): 0% | %Inh (STK36): 24% | %Inh (STK39): 12% | %Inh (SYK): 25% | %Inh (SgK110): 0% | %Inh (TAK1): 0% | %Inh (TAOK1): 1% | %Inh (TAOK2): 0% | %Inh (TAOK3): 5% | %Inh (TBK1): 16% | %Inh (TEC): 0%

O=C(Nc1cccc(Oc2ccc3nccn3n2)c1)Nc1cccc(C(F)(F)F)c1
%Inh (SNARK): 0% | %Inh (SNRK): 0% | %Inh (SRC): 0% | %Inh (SRMS): 0% | %Inh (SRPK1): 0% | %Inh (SRPK2): 0% | %Inh (SRPK3): 14% | %Inh (STK16): 9% | %Inh (STK33): 21% | %Inh (STK35): 0% | %Inh (STK36): 0% | %Inh (STK39): 0% | %Inh (SYK): 0% | %Inh (SgK110): 16% | %Inh (TAK1): 0% | %Inh (TAOK1): 0% | %Inh (TAOK2): 0% | %Inh (TAOK3): 0% | %Inh (TBK1): 8% | %Inh (TEC): 0%

CS(=O)(=O)c1cccc(CNc2nc(Nc3ccc4c(c3)[C@@H]3C[C@@H]4CNC3=O)ncc2C(F)(F)F)c1
%Inh (SNARK): 97.6% | %Inh (SNRK): 0% | %Inh (SRC): 0% | %Inh (SRMS): 0% | %Inh (SRPK1): 91.6% | %Inh (SRPK2): 0% | %Inh (SRPK3): 49% | %Inh (STK16): 97.3% | %Inh (STK33): 0% | %Inh (STK35): 0% | %Inh (STK36): 10% | %Inh (STK39): 9% | %Inh (SYK): 93.8% | %Inh (SgK110): 0% | %Inh (TAK1): 92.2% | %Inh (TAOK1): 51% | %Inh (TAOK2): 24% | %Inh (TAOK3): 36% | %Inh (TBK1): 98.6% | %Inh (TEC): 0%

CS(=O)(=O)Nc1ccc(-c2ccnc3[nH]ccc23)cc1 [GSK993273]
%Inh (SNARK): 40% | %Inh (SNRK): 0% | %Inh (SRC): 0% | %Inh (SRMS): 0% | %Inh (SRPK1): 77% | %Inh (SRPK2): 0% | %Inh (SRPK3): 75% | %Inh (STK16): 81% | %Inh (STK33): 5% | %Inh (STK35): 15% | %Inh (STK36): 0% | %Inh (STK39): 24% | %Inh (SYK): 52% | %Inh (SgK110): 0% | %Inh (TAK1): 33% | %Inh (TAOK1): 27% | %Inh (TAOK2): 0% | %Inh (TAOK3): 0% | %Inh (TBK1): 10% | %Inh (TEC): 16%

O=C(NCC1CC1)c1ccc(-c2cc(C(=O)NC3CC3)ccc2F)cc1 [GW810445]
%Inh (SNARK): 0% | %Inh (SNRK): 0% | %Inh (SRC): 9% | %Inh (SRMS): 2% | %Inh (SRPK1): 0% | %Inh (SRPK2): 0% | %Inh (SRPK3): 0% | %Inh (STK16): 4% | %Inh (STK33): 0% | %Inh (STK35): 0% | %Inh (STK36): 0% | %Inh (STK39): 15% | %Inh (SYK): 17% | %Inh (SgK110): 51% | %Inh (TAK1): 4% | %Inh (TAOK1): 0% | %Inh (TAOK2): 0% | %Inh (TAOK3): 0% | %Inh (TBK1): 26% | %Inh (TEC): 2%

O=C(NOCC1CC1)c1cc(Br)c(F)c(F)c1Nc1ccc(I)cc1Cl
%Inh (SNARK): 0% | %Inh (SNRK): 0% | %Inh (SRC): 2% | %Inh (SRMS): 0% | %Inh (SRPK1): 0% | %Inh (SRPK2): 0% | %Inh (SRPK3): 0% | %Inh (STK16): 20% | %Inh (STK33): 0% | %Inh (STK35): 0% | %Inh (STK36): 0% | %Inh (STK39): 0% | %Inh (SYK): 13% | %Inh (SgK110): 0% | %Inh (TAK1): 0% | %Inh (TAOK1): 0% | %Inh (TAOK2): 27% | %Inh (TAOK3): 0% | %Inh (TBK1): 5% | %Inh (TEC): 0%

N#Cc1cccc(C(=O)NC2CCN(c3ccnc(Nc4ccc(F)cc4)n3)C2)c1 (centres unmarked) [GSK1379708]
%Inh (SNARK): 0% | %Inh (SNRK): 0% | %Inh (SRC): 5% | %Inh (SRMS): 0% | %Inh (SRPK1): 40% | %Inh (SRPK2): 0% | %Inh (SRPK3): 0% | %Inh (STK16): 12% | %Inh (STK33): 0% | %Inh (STK35): 0% | %Inh (STK36): 0% | %Inh (STK39): 0% | %Inh (SYK): 27% | %Inh (SgK110): 5% | %Inh (TAK1): 0% | %Inh (TAOK1): 0% | %Inh (TAOK2): 0% | %Inh (TAOK3): 0% | %Inh (TBK1): 0% | %Inh (TEC): 0%
